Screens (PubChem BioAssay)
APEX1 inh – APE1 (human) endonuclease inhibition | recombinant APE1, TAMRA/BHQ-2 abasic DNA cleavage fluorescence | Potency, µM (doses to about 65.8 µM), for the others: at the top dose activity change, negative = inhibition, hits mostly inhibitors | actives 0.35% (n = 350,000) | AID 2517;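 also: potency is read from the fitted curve at half-maximal effect; plate controls were vehicle for no effect and reference inhibitor for full effect; nearly all actives have a fitted effect of over 55% in size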
Target sequence (P27695 whole entry, looked up): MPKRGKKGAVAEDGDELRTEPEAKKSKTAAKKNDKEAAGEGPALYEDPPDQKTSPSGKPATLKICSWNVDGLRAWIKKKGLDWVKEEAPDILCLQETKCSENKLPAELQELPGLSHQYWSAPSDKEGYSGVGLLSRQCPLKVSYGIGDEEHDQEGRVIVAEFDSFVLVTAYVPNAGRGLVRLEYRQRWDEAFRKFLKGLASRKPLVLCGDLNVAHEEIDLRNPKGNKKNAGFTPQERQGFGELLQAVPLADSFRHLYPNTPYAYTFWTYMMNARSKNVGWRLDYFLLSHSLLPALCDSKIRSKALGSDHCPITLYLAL
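0.75 nM APE1 + cpd, 15 min RT; start w/ 50 nM TAMRA/BHQ-2 THF-abasic dsDNA; kinetic fluor 525/598 nm ×3 reads @60 s; Δ(read3−read1); normalized to DMSO and NSC13755 control wells.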
FEN1 inh – blocks human flap endonuclease 1; P39748; Recombinant FEN1 flap cleavage, fluorescence, 15 min; actives 0.35% (n = 390,000); Potency, µM (doses to about 114 µM), for inactives: top-dose activity change, negative = inhibition, actives largely listed as inhibitors; also: potency is read from the fitted curve at half-maximal effect; nearly all actives have a fitted effect of over 65% in size
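Enzyme 10 nM, 15 min RT preincubation with compound; start with substrate 50 nM final; reads at 0 and 15 min; qHTS titration, four-parameter Hill fit.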
TDP1 block – blocks human tyrosyl-DNA phosphodiesterase 1; Q9NUW8; recombinant TDP1, AlphaScreen DNA substrate cleavage; AID 485290; Potency, µM (titrated, usually from 130 µM), for the others: at the top dose activity change, negative = inhibition, most hits filed as inhibitors; actives 0.28% (n = 350,000); also: potency is read from the fitted curve at half-maximal effect; nearly all actives have a fitted effect of over 40% in size
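E. coli-derived human Tdp1, 1 nM final. Cpd preinc 15 min RT; substrate 15 nM final, 5 min RT; AS bead mix 10 ug/ml final, 10 min RT. Signal loss = tyrosine-FITC cleavage. No-enzyme wells = max signal.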
Tb PFK inh – inhibitors of T. brucei phosphofructokinase; actives 0.17% (n = 330,000); T. brucei PFK, ADP-Glo luminescence; Potency, µM (highest dose often 57.5 µM), without a hit: top-dose activity, negative = inhibition, hits mostly inhibitors; O15648;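 also: potency is read from the fitted curve at half-maximal effect; 0% = uninhibited 1x PFK enzyme wells and -100% = no-enzyme wells; nearly all actives have a fitted effect of over 60% in size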
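Activity is normalized to no-enzyme wells (full inhibition) and 1.25 nM enzyme wells (no inhibition). Reaction: 0.5 mM F6P, 0.1 mM ATP, 45 min RT, ADP-Glo luminescence; concentration-response curves fitted and classed by quality.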
PI4K2A inh – PI4K2A (human) kinase inhibition | Q9BTU6 | purified PI4K2A, ADP-Glo luminescence, 1 h; hits give low values | activity change, negative = inhibition, % at 76.9 µM | actives 0.13% (n = 420,000); in the data active = activity change below about -50%; inconclusive = mostly about -30% to -49%;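 also: -100% = wells without enzyme as full effect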
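PI4K2A activity was measured by ADP-Glo luminescence: enzyme (4 ug/mL stock) and phosphatidylinositol (1.2 mM stock) in Tris pH 7.5/MgCl2/EGTA/Triton X-100 buffer were reacted with ATP (300 microM stock) for one hour at ambient temperature.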
Tb PGK inh – inhibitors of T. brucei phosphoglycerate kinase. PGK/GAPDH coupled, Kinase-Glo luminescence, 60 min. AID 602233. P07378. actives 0.043% (n = 380,000). Potency, µM (doses to about 57.5 µM), inactives show top-dose activity change, negative = inhibition, usual class: inhibitors; also: potency is read from the fitted curve at half-maximal effect; nearly all actives have a fitted effect of over 60% in size
Target sequence (P07378 whole entry, looked up): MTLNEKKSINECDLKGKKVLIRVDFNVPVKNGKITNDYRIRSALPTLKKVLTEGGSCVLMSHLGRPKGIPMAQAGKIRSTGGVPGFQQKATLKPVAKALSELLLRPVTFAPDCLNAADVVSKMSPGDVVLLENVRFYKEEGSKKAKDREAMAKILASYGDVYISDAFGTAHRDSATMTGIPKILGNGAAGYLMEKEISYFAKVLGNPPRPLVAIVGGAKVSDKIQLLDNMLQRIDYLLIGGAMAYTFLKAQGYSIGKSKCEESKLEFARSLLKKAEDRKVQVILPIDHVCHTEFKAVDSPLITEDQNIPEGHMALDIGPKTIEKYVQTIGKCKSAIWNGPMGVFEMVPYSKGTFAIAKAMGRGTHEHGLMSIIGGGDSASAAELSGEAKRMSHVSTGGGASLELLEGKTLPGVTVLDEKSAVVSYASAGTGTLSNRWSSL
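Luminescent ATP detection (Kinase-Glo Plus) follows a 60-minute room-temperature incubation, with wells lacking PGK as controls. Buffer: 100 mM TEA (pH 7.6), 5 mM MgCl2, 0.01% Tween-20. Coupling enzyme GAPDH (100 nM final) supplies unstable 1,3-BPG in-well.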
* marks the source's active call; other numbers are inactive results; i = inactive; ? = inconclusive; . = not tested or not shown; [ ] = another dose, or the depositor's remark. Compounds with a hit are over-represented: about 0.8% of the library has one in this group of screens. Unless noted, calls follow the shape of the dose curve; as a rule, active = well fitted curve in the direction sought with a large enough effect; inconclusive = small, poorly fitted or top-dose-only effect, or another doubt; inactive = no such curve, though single readings can be large; an effect the other way counts as inactive or inconclusive. Unless noted, % is scaled to controls: 0 for no effect and ±100 for the full control effect.

SMILES	APEX1 inh	FEN1 inh	TDP1 block	Tb PFK inh	PI4K2A inh	Tb PGK inh
COc1cccc(C2c3c(ncn(-c4ccccc4C(C)(C)C)c3=N)Oc3ccc4ccccc4c32)c1 (configuration not stated)	.	.	4.4%	.	.	.
CC(=O)Nc1ccc(C=NNc2ccc([N+](=O)[O-])cc2S(=O)(=O)Nc2ccccc2C(=O)O)cc1	?	?	-11.9%	-0.3%	5.1	?
CCOC(=O)/C=C/c1cc(F)c(S(=O)(=O)N2CCN(S(=O)(=O)c3ccc4c(c3)OCCO4)CC2)cc1F	.	.	1.0%	.	.	.
c1cc2c3c(c1)CCC[N+]3(C1CCCCC1)CCC2	.	-1.0%	.	.	.	.
Nc1c(C(=O)Nc2ccccc2Br)sc2nc(-c3cccs3)ccc12	.	9.8%	.	.	-3.1	5.9%
Cc1c(P(=S)(c2ccccc2)c2ccccc2)c2ccccc2n1CCc1ccccc1	.	.	-0.3%	.	.	.
CCC1(C)NC(=O)N(CC(=O)Nc2sc3c(c2C(=O)OC)CCCCC3)C1=O (configuration not stated)	2.6%	-10.7%	4.4%	1.5%	-2.9	-8.1%
CC(=O)c1sc(C(=O)O)c(-c2ccco2)c1-c1ccco1	?	?	50.1µM*	-19.5%	-10.3	-26.5%
CN(CCO)c1ccc(C=NNc2ccc([N+](=O)[O-])cc2S(=O)(=O)Nc2ccccc2C(=O)O)cc1	-23.6%	79.4µM*	9.0%	-5.3%	-1.3	-19.0%
Cc1ccc(-n2cccc2/C=C2/NC(=O)N(CC(=O)Nc3cccc(C)c3)C2=O)cc1	-3.8%	-6.4%	5.4%	4.4%	-9.2	-1.2%
CCOC(=O)NNc1ccc2nonc2c1[N+](=O)[O-]	?	39.8µM*	.	-0.7%	?	?
Cn1cc(P(=O)(c2ccccc2)c2ccccc2)c2ccccc21	.	.	0.0%	.	.	.
C#CCOCCOCCOCCNc1nc(N2CCOCC2)nc(N2CCN(C(=O)CCCCCCCCCCNC(=O)[C@@H](CCSC)n3cc(CCO)nn3)CC2)n1	-1.0%	8.8%	2.5%	3.8%	-9.1	6.2%
O=C(OCC(=O)N1CCN(C(=O)c2ccco2)CC1)c1cc(-c2ccco2)nc2ccccc12	15.8µM*	?	.	4.7%	?	?
CCCOc1ccc2cc(-c3ccccn3)c(=O)oc2c1	?	14.3%	0.6%	-15.5%	-61.0*	?
NNC(=O)c1ccc(CSc2n[nH]c(=O)[nH]c2=O)cc1	?	-0.2%	44.7µM*	?	-16.3	-0.1%
Cc1ccccc1-n1c(-c2ccncc2)n[nH]c1=S	1.7%	1.2%	.	0.2%	0.2	1.0%
N#Cc1c(-c2ccccc2)nc(SCC(=O)N2c3ccccc3Sc3ccccc32)[nH]c1=O	-8.6%	89.1µM*	1.2%	1.7%	4.5	-15.7%
Cc1cnc(C(=O)OCc2nc3ccsc3c(=O)[nH]2)cn1	-36.4%	?	14.1µM*	0.0%	-7.0	-19.3%
CN(C)c1ccc(C=c2c3cc(O)ccc3n3c2cc(-c2ccccc2)[n+]3C)cc1	.	7.94µM*	.	.	?	i
Cc1cccc(Nc2nn3c(=O)c4ccccc4nc3s2)c1	-3.1%	-0.4%	?	-0.5%	4.0	-15.6%
O=C(N/N=C/c1ccsc1)c1cc2ccccc2o1	-37.9%	-2.0%	79.4µM*	-16.4%	-2.6	-11.3%
Cc1[nH]n(-c2ccccc2)c(=O)c1C(c1cc(Cl)ccc1O)c1c(C)[nH]n(-c2ccccc2)c1=O	.	?	-7.5%[12.3 µM]	.	-51.0*	-7.5%
Cc1ccc(C(=O)NCCN(C)C)c(C)c1	-15.0%	6.9%	4.4%	0.4%	8.5	8.3%
Cc1nccc2oc(=O)c(NC(=O)c3ccc(Cl)cc3)cc12	-5.0%	0.8%	-5.9%	-1.6%	2.1	i
SMILES	APEX1 inh	FEN1 inh	TDP1 block	Tb PFK inh	PI4K2A inh	Tb PGK inh
CCOC(=O)C(C)N1C(=O)S/C(=C\c2ccc(-c3ccccc3C(=O)O)o2)C1=O (configuration not stated)	5.97µM*	31.6µM*	.	-25.3%	-12.0	.
O=C(C[n+]1ccccc1Br)c1ccc(F)cc1	.	-5.2%	.	.	.	.
O=C(OCc1ccccc1)c1ccccc1O	37.8%	-15.0%	79.4µM*	-1.8%	-9.9	-7.1%
Cc1cc2c(s1)c1cnn(Cc3ccc(F)c(F)c3F)c(=O)c1n2C	.	.	-3.3%	.	.	.
CCc1ccc(/C(C)=N/NC(=O)CNC(=O)/C=C/c2ccco2)cc1	.	44.7µM*	.	.	-26.2	14.1µM*
N#CC1=C(N)OC2=C(CCC/C2=C/c2ccoc2)C1c1ccoc1 (configuration not stated)	14.1µM*	.	.	?	.	.
COc1ccc(C2Nc3ccccc3C(=O)N2Cc2ccco2)cc1COc1ccc(N)cc1 (configuration not stated)	.	.	0.0%	.	.	.
Nc1ccn([C@@H]2O[C@H](CO)[C@@H](O)C2(F)F)c(=O)n1	.	.	.	.	-1.4	.
COc1ccc(CNC(=O)COC(=O)c2ccccc2C(=O)c2ccccc2)cc1	-2.8%	3.0%	0.5%	0.1%	6.7	0.2%
COc1cc(/C=C2/CC/C(=C/c3ccc(O)c(OC)c3)C2=O)ccc1O	2.9%	?	.	-8.7%	1.9	-8.2%
CCOc1ccc2nc3cc(N=Nc4ccc(N)nc4N)ccc3c(N)c2c1	.	7.08µM*	.	.	4.6	-22.1%
COc1ccc(NC(=O)c2cc(-c3ccco3)nc3ccccc23)cn1	?	-34.0%	14.1µM*	?	?	-28.4%
O=C(O)c1cccc(NC(=O)c2ccc3c(c2)C(=O)N(Cc2ccco2)C3=O)c1	6.6%	-8.0%	50.1µM*	-5.8%	-4.4	-4.1%
Cc1nnc(NC(=O)CSCc2cc(=O)c3ccccc3[nH]2)s1	-39.1%	-21.1%	39.8µM*	?	1.4	-7.8%
